About 79,000 compounds went through this panel and 15% of them were active in at least one assay; those are over-represented in the sample as a whole. Calls of active or inactive are those of the source. Cut-off read from the data, not from the text of the source: active = growth inhibition above about 70%; inactive = the rest.
Assays:
[1] = NCI Yeast Anticancer Drug Screen. Data for the rad52 strain (AID 147);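 note: 0% = growth of vehicle-treated control cultures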; settings: S. cerevisiae rad52 mutant growth inhibition, active compounds read high
In short: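 The repair-mutant yeast strain was incubated with compounds, then growth was read and inhibition derived relative to vehicle.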

[2] = NCI Yeast Anticancer Drug Screen. Data for the wt1 strain (AID 149);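 note: 0% = growth of vehicle-treated wt1 cultures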; settings: S. cerevisiae wt1 strain (SPY 50644) growth inhibition, active compounds read high
In short: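 wt1 strain grown with compound or vehicle; inhibition taken from the growth difference.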

[3] = NCI Yeast Anticancer Drug Screen. Data for the rad50EPP+ strain (AID 151);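 note: 0% = growth of vehicle-treated control cultures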; settings: S. cerevisiae rad50 mutant strain, active compounds read high
In short: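 Vehicle-normalised growth inhibition; rad50EPP+ yeast strain, altered in DNA damage repair, compound-treated.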

[4] = NCI Yeast Anticancer Drug Screen. Data for the mgt1 strain (AID 153); settings: S. cerevisiae mgt1 mutant growth inhibition, active compounds read high
In short: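 Vehicle-normalized growth inhibition is determined in mgt1 yeast, a strain selected for a defined alteration in DNA repair or cell cycle control.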

[5] = NCI Yeast Anticancer Drug Screen. Data for the rad50 strain (AID 155);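 note: 0% = growth of vehicle-only cultures of the same strain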; settings: S. cerevisiae rad50 strain growth inhibition, active compounds read high
In short: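 DNA repair mutant yeast, compound exposure, growth read-out; inhibition is taken relative to vehicle.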

[6] = NCI Yeast Anticancer Drug Screen. Data for the mec2-1 strain (AID 157); settings: S. cerevisiae mec2-1 strain, active compounds read high
In short: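 Mutant yeast (mec2-1) grown with compound; growth inhibition relative to vehicle control reported.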

[7] = NCI Yeast Anticancer Drug Screen. Data for the rad14 strain (AID 159);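 note: 0% = growth of vehicle-treated control cultures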; settings: S. cerevisiae rad14 strain growth inhibition, active compounds read high
In short: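 DNA repair-defective yeast, compound-exposed; % growth inhibition derived by comparison with vehicle-treated controls.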

[8] = NCI Yeast Anticancer Drug Screen. Data for the sgs1 mgt1 strain (AID 161);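 note: 0% = growth of cultures given vehicle only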; settings: S. cerevisiae sgs1 mgt1 strain, active compounds read high
In short: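 Yeast cells carrying a defined DNA-repair defect were exposed to test compounds. Growth inhibition was measured relative to vehicle-treated controls.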

[9] = NCI Yeast Anticancer Drug Screen. Data for the CLN2oe strain (AID 163);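 note: 0% = growth of vehicle-only control cultures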; settings: S. cerevisiae CLN2oe strain, active compounds read high
In short: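 Compounds are applied to yeast harbouring a defined cell-cycle control change; reduced growth compared with vehicle-treated controls gives the value.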

[10] = NCI Yeast Anticancer Drug Screen. Data for the cln2 rad14 strain (AID 165);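 note: 0% = growth equal to vehicle treated cultures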; settings: S. cerevisiae cln2 rad14 strain, active compounds read high
In short: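 Readout is yeast growth inhibition versus vehicle-treated controls, using a strain with cln2 and rad14 alterations exposed to compound.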

[11] = NCI Yeast Anticancer Drug Screen. Data for the bub3 strain (AID 167); settings: S. cerevisiae bub3 mutant strain, active compounds read high
In short: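 In this screen, a yeast mutant lacking normal mitotic checkpoint function is challenged with compound. Relative growth versus vehicle gives the inhibition value.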

[12] = NCI Yeast Anticancer Drug Screen. Data for the wt2 strain (AID 169);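 note: 0% = growth of vehicle-treated yeast cultures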; settings: S. cerevisiae wt2 strain growth inhibition, active compounds read high
In short: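 Against vehicle-treated controls, the growth of yeast exposed to each compound was compared, and the inhibition was recorded.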

[13] = NCI Yeast Anticancer Drug Screen. Data for the mlh1 strain (AID 171);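 note: 0% = growth of vehicle-treated control cultures of the same strain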; settings: S. cerevisiae mlh1 strain growth inhibition, active compounds read high
In short: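 Measured: yeast growth. Reference: vehicle-treated controls. Organism: strain with a defined alteration affecting DNA damage repair or cell cycle control, treated with compound.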

[14] = NCI Yeast Anticancer Drug Screen. Data for the sgs1 strain (AID 173);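 note: 0% = growth of vehicle-only control cultures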; settings: S. cerevisiae sgs1 mutant, active compounds read high
In short: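 Each compound was added to cultures of the altered yeast strain. Growth was recorded, and inhibition was derived by comparison with vehicle controls.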

[15] = NCI Yeast Anticancer Drug Screen. Data for the mlh1 rad18 strain (AID 175); settings: S. cerevisiae mlh1 rad18 strain growth inhibition, active compounds read high
In short: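 Genetically defined yeast (DNA repair-deficient) exposed to compounds; growth inhibition determined relative to vehicle.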

[16] = NCI Yeast Anticancer Drug Screen. Data for the rad18 strain (AID 177); settings: S. cerevisiae rad18 mutant growth inhibition, active compounds read high
In short: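 Vehicle-treated cultures served as the baseline for scoring compound-induced growth inhibition in DNA-repair-mutant yeast.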

[17] = at 5.0 µM (retest, dose inferred, filed as 0.5)
[18] = at 50.0 µM (retest, dose inferred, filed as 5.0)

Measured: growth inhibition

O=C(NNC(=O)OCC(Cl)(Cl)Cl)OCC(Cl)(Cl)Cl
inactive: [1]; at 1.2 µM 0% | [1]; at 3.7 µM 0% | [1]; at 11.0 µM 2% | [1]; at 33.0 µM 2% | [1]; at 100.0 µM 31% | [2]; at 1.2 µM -1% | [2]; at 3.7 µM -2% | [2]; at 11.0 µM -3% | [2]; at 33.0 µM -3% | [2]; at 100.0 µM 11% | [3]; at 1.2 µM 0% | [3]; at 3.7 µM -2% | [3]; at 11.0 µM -1% | [3]; at 33.0 µM 0% | [3]; at 100.0 µM 11% | [4]; at 1.2 µM 0% | [4]; at 3.7 µM -4% | [4]; at 11.0 µM 48% | [5]; at 1.2 µM -1% | [5]; at 3.7 µM 0% | [5]; [17] -12% | [5]; at 11.0 µM 0% | [5]; at 33.0 µM 1% | [5]; [18] 1% | [5]; at 50.0 µM 20.6% | [5]; at 100.0 µM 23% | [6]; at 1.2 µM -6% | [6]; at 3.7 µM -8% | [6]; [17] -6% | [6]; at 11.0 µM -4% | [6]; at 33.0 µM 4% | [6]; [18] 6% | [6]; at 50.0 µM 20.9% | [6]; at 100.0 µM 32% | [7]; at 1.2 µM 1% | [7]; at 3.7 µM 1% | [7]; at 11.0 µM 3% | [7]; at 33.0 µM 6% | [7]; at 100.0 µM 26% | [8]; [17] 0% | [9]; at 1.2 µM -1% | [9]; at 3.7 µM -5% | [9]; at 11.0 µM -2% | [9]; at 33.0 µM 9% | [9]; at 100.0 µM 38% | [10]; [17] 4% | [10]; [18] 11% | [10]; at 50.0 µM -12.9% | [11]; at 1.2 µM -3% | [11]; at 3.7 µM -8% | [11]; [17] -5% | [11]; at 11.0 µM -6% | [11]; at 33.0 µM -4% | [11]; [18] 7% | [11]; at 50.0 µM 6.9% | [11]; at 100.0 µM 20% | [12]; at 1.2 µM -2% | [12]; at 3.7 µM -4% | [12]; at 11.0 µM 29% | [13]; at 1.2 µM -1% | [13]; at 3.7 µM -2% | [13]; at 11.0 µM 20% | [14]; at 1.2 µM -3% | [14]; at 3.7 µM -1% | [14]; at 11.0 µM 42% | [15]; [17] -1% | [15]; [18] 3% | [15]; at 50.0 µM 0.3% | [16]; at 1.2 µM -1% | [16]; at 3.7 µM 0% | [16]; at 11.0 µM 3% | [16]; at 33.0 µM 13% | [16]; at 100.0 µM 53%
active: [4]; at 33.0 µM 91% | [4]; at 100.0 µM 97% | [8]; [18] 96% | [8]; at 50.0 µM 90.3% | [12]; at 33.0 µM 89% | [12]; at 100.0 µM 96% | [13]; at 33.0 µM 88% | [13]; at 100.0 µM 96% | [14]; at 33.0 µM 92% | [14]; at 100.0 µM 97%

O=[N+]([O-])c1cc([As](Br)c2ccc(O)c([N+](=O)[O-])c2)ccc1O
active: [1]; at 11.0 µM 99% | [1]; at 33.0 µM 99% | [1]; at 100.0 µM 98% | [2]; at 3.7 µM 70% | [2]; at 11.0 µM 99% | [2]; at 33.0 µM 98% | [2]; at 100.0 µM 98% | [3]; at 33.0 µM 74% | [3]; at 100.0 µM 99% | [4]; at 3.7 µM 88% | [4]; at 11.0 µM 100% | [4]; at 33.0 µM 99% | [4]; at 100.0 µM 99% | [5]; at 3.7 µM 89% | [5]; [17] 99% | [5]; at 11.0 µM 99% | [5]; at 33.0 µM 99% | [5]; [18] 99% | [5]; at 50.0 µM 99.5% | [5]; at 100.0 µM 98% | [6]; at 3.7 µM 93% | [6]; [17] 99% | [6]; at 11.0 µM 99% | [6]; at 33.0 µM 100% | [6]; [18] 99% | [6]; at 50.0 µM 99.8% | [6]; at 100.0 µM 100% | [7]; at 11.0 µM 100% | [7]; at 33.0 µM 100% | [7]; at 100.0 µM 99% | [8]; [17] 99% | [8]; [18] 99% | [8]; at 50.0 µM 99.5% | [9]; at 11.0 µM 93% | [9]; at 33.0 µM 98% | [9]; at 100.0 µM 98% | [10]; [17] 98% | [10]; [18] 99% | [10]; at 50.0 µM 99.5% | [11]; at 1.2 µM 97% | [11]; at 3.7 µM 98% | [11]; [17] 93% | [11]; at 11.0 µM 97% | [11]; at 33.0 µM 98% | [11]; [18] 99% | [11]; at 50.0 µM 99.5% | [11]; at 100.0 µM 99% | [12]; at 3.7 µM 94% | [12]; at 11.0 µM 99% | [12]; at 33.0 µM 99% | [12]; at 100.0 µM 99% | [13]; at 3.7 µM 75% | [13]; at 11.0 µM 99% | [13]; at 33.0 µM 100% | [13]; at 100.0 µM 100% | [14]; at 3.7 µM 90% | [14]; at 11.0 µM 99% | [14]; at 33.0 µM 99% | [14]; at 100.0 µM 99% | [15]; [17] 99% | [15]; [18] 99% | [15]; at 50.0 µM 99.8% | [16]; at 3.7 µM 85% | [16]; at 11.0 µM 99% | [16]; at 33.0 µM 99% | [16]; at 100.0 µM 98%
inactive: [1]; at 1.2 µM 15% | [1]; at 3.7 µM 57% | [2]; at 1.2 µM 10% | [3]; at 1.2 µM 0% | [3]; at 3.7 µM 3% | [3]; at 11.0 µM 26% | [4]; at 1.2 µM 28% | [5]; at 1.2 µM 28% | [6]; at 1.2 µM 60% | [7]; at 1.2 µM 31% | [7]; at 3.7 µM 69% | [9]; at 1.2 µM 16% | [9]; at 3.7 µM 22% | [12]; at 1.2 µM 12% | [13]; at 1.2 µM 31% | [14]; at 1.2 µM 33% | [16]; at 1.2 µM 26%

— PubChem BioAssay (NCI)
